# Measurements reported in PubChem BioAssay AID2017 (National Center for Advancing Translational Sciences (NCATS), 2009).
# Inconclusive results are not listed. The source made the active and inactive calls. Calls come from the whole dose curve; as a rule, active = well fitted curve in the direction sought with a large enough effect; inconclusive = small, poorly fitted or top-dose-only effect, or another doubt; inactive = no such curve, though single readings can be large or run the other way.
# Biological target: 4-diphosphocytidyl-2-C-methyl-D-erythritol kinase, chloroplastic (Arabidopsis thaliana) (UniProt O81014)
# Experiment: Confirmatory Assay for Inhibitors of Human Galactokinase (GALK): CDP-Me assay counterscreen
# Conditions: ATP depletion, Kinase-Glo luminescence
# Source text: NIH Molecular Libraries Probe Production Centers Network [MLPCN] NIH Chemical Genomics Center [NCGC] MLPCN Grant: R03 MH085689-01 Assay Submitter (PI): Kent Lai (University of Utah School of Medicine, 50 N Mario Capecchi Drive, Salt Lake City, UT 84132) NCGC Assay Overview The GHMP kinase family is a unique class of important enzymes that plays an essential role in many metabolic processes. It contains more than 170 protein members among which are the galactokinase (GALK) and the CMK enzymes. GALK plays a crucial role in galactose processing and is a potential therapeutic target for Classic Galactosemia (OMIM: 230400). CMK is involved for the non-mevalonate synthesis of isoprenoids precursors and natural products like sterols or ubiquinones which are important to many biological functions. […]
# NCGC Assay Protocol Summary: Three uL/well of substrate solution (15 uM ATP, 30 uM CDP-ME, 20 mM HEPES pH8.0, 5 mM MgCl2, 40 mM KCl, 1 mM DTT, 0.01% BSA final concentration) was dispensed into 1536-well, assay plates (Greiner, solid white medium-binding plates) with Aurora Discovery BioRAPTR Flying Reagent Dispenser (FRD; Beckton-Dickenson). […] After 1 min, luminescence was detected with the ViewLux plate reader (Perkin Elmer, Waltham, MA) using a 1 sec exposure time and 2x binning settings.
# Sequence of 4-diphosphocytidyl-2-C-methyl-D-erythritol kinase, chloroplastic (Arabidopsis thaliana) (O81014 whole entry, looked up): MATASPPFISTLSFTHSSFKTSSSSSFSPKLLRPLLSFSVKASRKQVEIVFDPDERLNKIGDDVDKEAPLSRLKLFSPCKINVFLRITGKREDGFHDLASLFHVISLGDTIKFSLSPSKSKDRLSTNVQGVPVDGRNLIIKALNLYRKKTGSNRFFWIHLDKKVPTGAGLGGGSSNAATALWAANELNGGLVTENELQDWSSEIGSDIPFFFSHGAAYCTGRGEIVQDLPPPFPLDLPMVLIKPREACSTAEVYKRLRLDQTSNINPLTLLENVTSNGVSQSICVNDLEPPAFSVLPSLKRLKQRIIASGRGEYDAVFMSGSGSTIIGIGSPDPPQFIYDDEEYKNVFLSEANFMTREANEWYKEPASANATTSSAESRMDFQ
smiles,measurement,value
Cc1cc2c(C(C)C)c(O)c(O)c(C=O)c2c(O)c1-c1c(C)cc2c(C(C)C)c(O)c(O)c(C=O)c2c1O,Potency,47.3 µM (active)
